Measurements from the supplement of paper PMC8728848.
About 410 targets per protein were measured; listed, in parts, are those with the strongest signals and a random draw of the rest.

Columns and labels:
Test in all cases: glycan array binding signal (z-score within array); higher = stronger binding
Details in all cases: glycan notation: IUPAC condensed, linker removed
[1] = target: Gal(b1-4)GlcNAc(b1-3)[GlcNAc(b1-6)]Gal(b1-4)GlcNAc
Outline: (§1)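 The binding signal is a Z-score computed within each array. Data were drawn from 3228 arrays in the Consortium for Functional Glycomics database, restricted to those with a known protein sequence. Scores were averaged over arrays of the same protein sequence at different concentrations or buffers, and over linkers, and negative values can be taken as non-binding.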

Gal(b1-4)GlcNAc6P = target: Gal(b1-4)GlcNAc6P
Outline: as §1

Gal3S(b1-4)Glc = target: Gal3S(b1-4)Glc
Outline: as §1

Gal3S(b1-4)Glc6S = target: Gal3S(b1-4)Glc6S
Outline: as §1

[2] = target: Gal3S(b1-4)[Fuc(a1-3)]GlcNAc6S
Outline: as §1

Gal3S6S(b1-4)GlcNAc = target: Gal3S6S(b1-4)GlcNAc
Outline: as §1

Gal4S6S(b1-4)GlcNAc = target: Gal4S6S(b1-4)GlcNAc
Outline: as §1

Gal6S(b1-4)Glc = target: Gal6S(b1-4)Glc
Outline: as §1

[3] = target: GalNAc(a1-3)GalNAc(b1-3)Gal(a1-4)Gal(b1-4)Glc
Outline: as §1

[4] = target: GalNAc(a1-3)GalNAc(b1-3)Gal(a1-4)Gal(b1-4)GlcNAc
Outline: as §1

GalNAc(b1-4)Gal(b1-4)Glc = target: GalNAc(b1-4)Gal(b1-4)Glc
Outline: as §1

GalNAc3S(b1-4)GlcNAc = target: GalNAc3S(b1-4)GlcNAc
Outline: as §1

[5] = target: Glc(a1-6)Glc(a1-6)Glc(a1-6)Glc
Outline: as §1

[6] = target: GlcNAc(b1-3)Gal(b1-4)GlcNAc(b1-3)Gal(b1-4)GlcNAc(b1-3)Gal(b1-4)GlcNAc(b1-3)Gal(b1-4)GlcNAc(b1-2)Man(a1-3)[GlcNAc(b1-3)Gal(b1-4)GlcNAc(b1-3)Gal(b1-4)GlcNAc(b1-3)Gal(b1-4)GlcNAc(b1-3)Gal(b1-4)GlcNAc(b1-2)Man(a1-6)]Man(b1-4)GlcNAc(b1-4)[Fuc(a1-6)]GlcNAc
Outline: as §1

[7] = target: GlcNAc(b1-4)[GlcNAc(b1-6)]GalNAc
Outline: as §1

[8] = target: Man(a1-3)[Man(a1-6)]Man(a1-6)[Man(a1-2)Man(a1-3)]Man(b1-4)GlcNAc(b1-4)GlcNAc
Outline: as §1

[9] = target: Man(a1-3)[Man(a1-6)]Man(a1-6)[Man(a1-3)]Man
Outline: as §1

Man(a1-6)Man = target: Man(a1-6)Man
Outline: as §1

[10] = target: Neu5Ac(a2-3)Gal(b1-3)[Fuc(a1-4)]GlcNAc(b1-3)Gal(b1-4)[Fuc(a1-3)]GlcNAc
Outline: as §1

[11] = target: Neu5Ac(a2-3)Gal(b1-3)[Neu5Ac(a2-6)]GalNAc
Outline: as §1

[12] = target: Neu5Ac(a2-3)Gal(b1-4)GlcNAc(b1-2)Man
Outline: as §1

[13] = target: Neu5Ac(a2-3)Gal(b1-4)GlcNAc(b1-2)Man(a1-3)[GlcNAc(b1-4)][Neu5Ac(a2-3)Gal(b1-4)GlcNAc(b1-2)Man(a1-6)]Man(b1-4)GlcNAc(b1-4)GlcNAc
Outline: as §1

[14] = target: Neu5Ac(a2-3)[GalNAc(b1-4)]Gal(b1-4)GlcNAc
Outline: as §1

[15] = target: Neu5Ac(a2-6)Gal(b1-4)GlcNAc(b1-2)Man(a1-3)[Gal(b1-4)GlcNAc(b1-2)Man(a1-6)]Man(b1-4)GlcNAc(b1-4)GlcNAc
Outline: as §1

[16] = target: Neu5Ac(a2-6)Gal(b1-4)GlcNAc(b1-2)Man(a1-3)[GlcNAc(b1-4)][Neu5Ac(a2-6)Gal(b1-4)GlcNAc(b1-2)Man(a1-6)]Man(b1-4)GlcNAc(b1-4)GlcNAc
Outline: as §1

[17] = target: Neu5Ac(a2-6)Gal(b1-4)GlcNAc(b1-2)[Neu5Ac(a2-6)Gal(b1-4)GlcNAc(b1-4)]Man(a1-3)[GlcNAc(b1-4)][Neu5Ac(a2-6)Gal(b1-4)GlcNAc(b1-2)[Neu5Ac(a2-6)Gal(b1-4)GlcNAc(b1-6)]Man(a1-6)]Man(b1-4)GlcNAc(b1-4)GlcNAc
Outline: as §1

[18] = target: Neu5Ac(a2-6)Gal(b1-4)GlcNAc(b1-3)Gal(b1-4)GlcNAc(b1-2)Man(a1-3)[Neu5Ac(a2-6)Gal(b1-4)GlcNAc(b1-3)Gal(b1-4)GlcNAc(b1-2)Man(a1-6)]GalNAc
Outline: as §1

[19] = target: Neu5Ac(a2-6)GalNAc(b1-4)GlcNAc6S
Outline: as §1

Neu5Ac(a2-8)Neu5Ac = target: Neu5Ac(a2-8)Neu5Ac
Outline: as §1

[20] = target: Neu5Ac(a2-8)Neu5Ac(a2-8)Neu5Ac(a2-8)Neu5Ac(a2-3)[GalNAc(b1-4)]Gal(b1-4)Glc
Outline: as §1

B1: Clone646PsrP (Streptococcus pneumoniae) (protein)
chain: MDHHHHHHHHASENLYFQGAPAINASLNIAKSETKVYTGEGVDSVYRVPIYYKLKVTNDGSKLTFTYTVTYVNPKTNDLGNISSMRPGYSIYNSGTSTQTMLTLGSDLGKPSGVKNYITDKNGRQVLSYNTSTMTTQGSGYTWGNGAQMNGFFAKKGYGLTSSWTVPITGTDTSFTFTPYAARTDRIGINYFNGGGKVVESSTTSQSLSQSKSLSVSAS
glycan array binding signal (z-score) [1]: -0.238 | glycan array binding signal (z-score) (Gal(b1-4)GlcNAc6P): 2.57 | glycan array binding signal (z-score) (Gal3S(b1-4)Glc): 1.81 | glycan array binding signal (z-score) (Gal3S(b1-4)Glc6S): 1.63 | glycan array binding signal (z-score) [2]: 3.08 | glycan array binding signal (z-score) (Gal3S6S(b1-4)GlcNAc): 2.75 | glycan array binding signal (z-score) (Gal4S6S(b1-4)GlcNAc): 0.386 | glycan array binding signal (z-score) (Gal6S(b1-4)Glc): -0.221 | glycan array binding signal (z-score) [3]: -0.265 | glycan array binding signal (z-score) [4]: -0.546 | glycan array binding signal (z-score) (GalNAc(b1-4)Gal(b1-4)Glc): 2.93 | glycan array binding signal (z-score) (GalNAc3S(b1-4)GlcNAc): 2.09 | glycan array binding signal (z-score) [5]: 3.01 | glycan array binding signal (z-score) [6]: -0.863 | glycan array binding signal (z-score) [7]: -0.205 | glycan array binding signal (z-score) [8]: 1.06 | glycan array binding signal (z-score) [9]: 3.32 | glycan array binding signal (z-score) (Man(a1-6)Man): 4.74 | glycan array binding signal (z-score) [10]: -0.482 | glycan array binding signal (z-score) [11]: -0.254 | glycan array binding signal (z-score) [12]: 2.89 | glycan array binding signal (z-score) [13]: -0.995 | glycan array binding signal (z-score) [14]: -0.733 | glycan array binding signal (z-score) [15]: -0.713 | glycan array binding signal (z-score) [16]: -0.966 | glycan array binding signal (z-score) [17]: -0.332 | glycan array binding signal (z-score) [18]: -0.421 | glycan array binding signal (z-score) [19]: -0.113 | glycan array binding signal (z-score) (Neu5Ac(a2-8)Neu5Ac): 0.174 | glycan array binding signal (z-score) [20]: -0.64
